From PubChem BioAssay
Active and inactive are the calls of the source. How the calls were made is not given here.

Target: Pantothenate synthetase (Mycobacterium tuberculosis (strain ATCC 25618 / H37Rv)) (UniProt P9WIL5)
Assay: Coupled enzyme confirmation of inhibitors against recombinant Mtb PanC (AID 375);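 further: 0% = full reaction with vehicle and 100% = no enzyme background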
Details: coupled enzyme assay; at 10 µM, stronger effect = higher value

Chain of Pantothenate synthetase (Mycobacterium tuberculosis (strain ATCC 25618 / H37Rv)) (P9WIL5 whole entry, looked up): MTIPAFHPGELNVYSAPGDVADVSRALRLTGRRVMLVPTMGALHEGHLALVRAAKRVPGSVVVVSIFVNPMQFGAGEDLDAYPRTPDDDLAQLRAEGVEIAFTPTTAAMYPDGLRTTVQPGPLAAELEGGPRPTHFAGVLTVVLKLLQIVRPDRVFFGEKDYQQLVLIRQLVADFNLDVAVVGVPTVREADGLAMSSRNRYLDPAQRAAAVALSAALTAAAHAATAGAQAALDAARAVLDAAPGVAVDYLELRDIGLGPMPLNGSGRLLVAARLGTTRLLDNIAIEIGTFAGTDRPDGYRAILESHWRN

Row | SMILES | inhibition
1 | COC(=O)c1[nH]c2cc(OC)ccc2c1NC(=O)CCN1CCCCC1 | 1% (inactive)
2 | CCOC(=O)c1c(C)n(OCc2ccccc2)c2ccc3c(no[n+]3[O-])c12 | 0% (inactive)
3 | O=C(CCSc1nccn1Cc1ccccc1)N1CCOCC1 | 0% (inactive)
4 | CCN(CC)S(=O)(=O)c1ccc(NC2c3ccccc3C(=O)N2CCN2CCOCC2)cc1 (stereo not given) | 0% (inactive)
5 | COc1ccc2c(c1)n([O-])c1c([n+]2=O)CCC1 | 0% (inactive)
6 | COc1cc(C(=O)N2CCCC(c3nc(-c4cccs4)no3)C2)cc(OC)c1OC (stereo not given) | 0% (inactive)
7 | CC1(c2ccc(Cl)cc2)NC(=O)N(CC(=O)NC(=O)NCc2ccco2)C1=O (stereo not given) | 1% (inactive)
8 | Cc1cc(C)n2c(SCC(=O)Nc3cc(C)on3)nnc2n1 | 17% (inactive)
9 | O=C(O)CCCC(=O)Nc1ccc(Br)cc1C(=O)O | 0% (inactive)
10 | Cn1c(=O)c2c(nc(NCC3CCCO3)n2C)n(C)c1=O (stereo not given) | 0% (inactive)
11 | O=C(C1CCN(c2nnnn2-c2ccccc2)CC1)N1CCN(c2ccccc2)CC1 | 0% (inactive)
12 | COc1ccc(-c2noc(CCC(=O)NCCCN3CCC(Cc4ccccc4)CC3)n2)cc1 | 0% (inactive)
13 | COc1ccccc1N1CCN(C(=O)c2ccc3nc(-c4ccco4)c(-c4ccco4)nc3c2)CC1 | 9% (inactive)
14 | CCOC(=O)C1(C(=O)OCC)C(c2ccccc2)CC(O)N1C(C)=O (stereo not given) | 0% (inactive)
15 | CCOC(=O)c1[nH]c(C)c(C(=O)Nc2ccc(C)c(Cl)c2)c1C | 9% (inactive)
16 | Cc1cc(NS(=O)(=O)c2ccc(NC(=O)COc3ccccc3C(C)C)cc2)no1 | 0% (inactive)
17 | CC(NO)C(C)(C)NO (stereo not given) | 8% (inactive)
18 | Oc1c(I)cc(I)c2cccnc12 | 2% (inactive)
19 | CCOc1cc(NC(=O)c2ccco2)c(OCC)cc1NC(=O)CCC(=O)NCc1cccnc1 | 3% (inactive)
20 | CCN(CC)S(=O)(=O)N1CCC(C(=O)NCC2COc3ccccc3O2)CC1 (stereo not given) | 1% (inactive)

Row | SMILES | inhibition
21 | Cc1c(NC(=O)CN2c3cccc4cccc(c34)S2(=O)=O)c(=O)n(-c2ccccc2)n1C | 0% (inactive)
22 | CC1CN(c2nc(-c3ccccc3)nc3ccccc23)CC(C)O1 (stereo not given) | 0% (inactive)
23 | Cn1c(=O)[nH]c(=O)c2c1nc(N1CCCCC1)n2CCSc1ncccn1 | 0% (inactive)
24 | COc1ccc(C)cc1S(=O)(=O)Nc1cccnc1 | 0% (inactive)
25 | CN(C)C(=O)CSc1nnc([C@H](Cc2c[nH]c3ccccc23)NC(=O)OC(C)(C)C)o1 | 13% (inactive)
26 | COc1ccc(C(=O)NCc2nc3ccccc3[nH]2)cc1OC | 5% (inactive)
27 | CC12CCC(C(=O)O)(c3nc(C#N)c(C#N)nc31)C2(C)C (stereo not given) | 13% (inactive)
28 | COc1ccc(OC)c(C(=O)c2nc3c(n2O)CCCCC3)c1 | 0% (inactive)
29 | Cc1ccccc1NC(=O)C1CCCN(S(=O)(=O)c2cnc[nH]2)C1 (stereo not given) | 2% (inactive)
30 | O=C(Nc1ccc2c(c1)OCO2)N1CCN(c2ncccn2)CC1 | 0% (inactive)
31 | CNC[C@H](O)c1cccc(O)c1 | 0% (inactive)
32 | CCOC(=O)C1CCN(S(=O)(=O)c2cccc(-c3csc(C)n3)c2)CC1 | 0% (inactive)
33 | CCc1noc(C)c1C(=O)NCCc1ccc(OC)c(OC)c1 | 3% (inactive)
34 | COc1ccccc1C1/C(=C(\O)c2c(C)nc3c(C)cccn23)C(=O)C(=O)N1CCCN(C)C (stereo not given) | 0% (inactive)
35 | CCN1C(=C2C(=O)c3ccccc3C2=O)C=Cc2ccccc21 | 0% (inactive)
36 | O=C1NC(=O)C2(CCC(C(=O)O)C2)N1 (stereo not given) | 11% (inactive)
37 | Cc1oc(-c2ccccc2Cl)nc1CSCC(=O)N1CCCC1 | 1% (inactive)
38 | COc1cccc(-c2csc(N3CCN(CC(=O)Nc4ccc5c(c4)OCO5)CC3)n2)c1 | 0% (inactive)
39 | c1ccc(CCNc2ccc3nncn3n2)cc1 | 2% (inactive)
40 | COc1ccc(C(C(=O)NC2CCCCC2)N2CCC3(CC2)OCCO3)cc1 (stereo not given) | 0% (inactive)
